The source of these data is PubChem BioAssay (Tox21).

A number with no mark means an inactive call. Where a call stands in place of a potency, no number is given. Calls of active or inactive are those of the source. Calls come from the whole dose curve; as a rule, active = well fitted cell-killing curve with a large enough effect in the repeat runs; inconclusive = weak or mixed curves, or effect the other way; inactive = flat fitted curve, though single readings scatter.

The nature of the assay: qHTS assay to identify small molecule HDAC inhibitors - cell viability counter screen (AID 1259365). Note: nearly all actives have a fitted effect of over 50% in size. As to conditions: HCT-116 viability, CellTiter-Glo ATP luminescence, 2 h; series mostly up to 92.4 µM. The source says:
U.S. Tox21 Program National Center for Advancing Translational Sciences [NCATS] NIH Chemical Genomics Center [NCGC] U.S. Environmental Protection Agency [EPA] National Institutes of Environmental Health Sciences [NIEHS] National Toxicology Program [NTP] U.S. Food and Drug Administration [FDA] Tox21 Assay Overview: Histone deacetylases (HDACs) are a group of epigenetic enzymes that regulate gene expression by histone deacetylation. HDACs are capable of introducing epigenetic modifications and such aberrations contribute to the onset and progression of several human diseases, thus making HDACs a popular therapeutic target. For identifying endogenous class I/II HDAC inhibitors a homogenous, luminogenic HDAC I/II cell based assay was used to measure the relative activity of class I and II HDACs from cells. Wild type HCT-116 cells were used to screen Tox21 compound libraries for identifying class I/II HDAC inhibitors.
Tox21 Assay Protocol Summary: HCT-116 cells were dispensed at 1,500 per well in 5uL of culture medium into white solid bottom 1536-well plates (Greiner Bio-One, Monroe, NC) using a Multidrop Combi (Thermo Scientific, Waltham, MA) dispenser. The assay plates were incubated at 37 C and 5% CO2 for an overnight, and then 23nL of compounds dissolved in DMSO and positive control were transferred using a Pintool station (Wako, San Diego, CA). The assay plates were incubated at 37C and 5% CO2 for 2hr. After compound treatment, 4uL of CellTiter-Glo reagent (Promega Corporation, Madison, WI) was added to each well of the assay plates using Flying Reagent Dispenser (FRD, Aurora Discovery, San Diego, CA) and incubated the assay plates at room temperature for 30min. The luminescence signal was quantified using a ViewLux plate reader (Perkin Elmer, Shelton, CT).
As to `CC1=CC[C@H](C(C)C)C=C1`, the Potency entry was “inactive”. Take `O=C(Nc1ccc(S(=O)(=O)N2CCOCC2)cc1)c1cc(Cl)ccc1NS(=O)(=O)c1ccc(Cl)s1`: the Potency entry was “inactive”. The same measure, in the same setting: the value for `OCCN1CCN(CCCN2c3ccccc3C=Cc3ccccc32)CC1` was “inactive”; that for `CCOC(=O)C1=C[C@]2(CC)CCCN3CCc4c(n1c1ccccc41)[C@@H]32` was “inactive”; that for `O=[N+]([O-])c1cccc(S(=O)(=O)O)c1` was “inactive”. As for `CCOc1ccc(N=Nc2ccc(/C=C/c3ccc(N=Nc4ccc(OCC)cc4)cc3S(=O)(=O)O)c(S(=O)(=O)O)c2)cc1`, the Potency result was “inactive”. For `CCCCc1ncc(/C=C(\Cc2cccs2)C(=O)O)n1Cc1ccc(C(=O)O)cc1`, the Potency result was “inactive”. On to `CCCCC(CC)COC(=O)CCCCCCCCC(=O)OCC(CC)CCCC` (stereo not given), for which the Potency result is “inactive”. Still for that read-out and setting: the same measure for `C=C(C)C(=O)OCCOCC`: “inactive”; for `Nc1cccc(S(=O)(=O)c2cccc(N)c2)c1`: “inactive”; for `COc1cc2nc(N3CCN(C(=O)C4COc5ccccc5O4)CC3)nc(N)c2cc1OC` (stereo not given): “inactive”. On the same count and under the same terms, the value for `c1ccc(CNCCNCc2ccccc2)cc1` was “inactive”; that for `C1CCCNCCC1` was “inactive”. Same read-out and setting: the same measure for `NCCCN1CCOCC1`: “inactive”. With `CCC(=O)O[C@]1(C(=O)CCl)[C@@H](C)C[C@H]2[C@@H]3CCC4=CC(=O)C=C[C@]4(C)[C@@]3(F)[C@@H](O)C[C@@]21C`, the Potency result was “inactive”. As to `O=C(OCCCCCCOC(=O)c1ccccc1)c1ccccc1`, the Potency result was “inactive”. With `Cc1cc(N)c2cc(NC(=O)Nc3ccc4nc(C)cc(N)c4c3)ccc2n1`, the Potency result is “inactive”. As to `Clc1ccc(Cn2c(CN3CCCC3)nc3ccccc32)cc1`, the Potency entry was “inactive”.

As to `C=C(C)C(=O)OCC`, the Potency entry was “inactive”. In the case of `CN1CCC(N(Cc2cccs2)c2ccccc2)CC1`, the Potency result was “inactive”. Regarding `Cc1ccc(N=Nc2c(O)c(C(=O)O)cc3ccccc23)c(S(=O)(=O)O)c1`, the Potency result was “inactive”. For the compound `CCCCNc1ccc(C(=O)OCCOCCOCCOCCOCCOCCOCCOCCOCCOC)cc1`, the Potency entry is “inactive”. Turning to `COc1ccc2cccc(CCNC(C)=O)c2c1`, the Potency result is “inactive”.

For the compound `Brc1c2ccccc2cc2ccccc12`, the Potency entry was “inactive”. In the case of `CCCCCCOC(=O)NC(=N)c1ccc(NCc2nc3cc(C(=O)N(CCC(=O)OCC)c4ccccn4)ccc3n2C)cc1`, the Potency result is “inactive”. Regarding `CC(=O)c1cccc([N+](=O)[O-])c1`, the Potency entry was “inactive”. Same read-out and setting: the value for `COc1ccc(-c2nc3ccc(C4=NNC(=O)CC4C)cc3[nH]2)cc1` (stereo not given) was “inactive”. Same read-out and setting: the value for `O=[N+]([O-])c1ccc(NCCO)c(OCCO)c1` was “inactive”. For `O[C@@H](COc1cccc2ncccc12)CN1CCN(C2c3ccccc3[C@@H]3[C@H](c4ccccc42)C3(F)F)CC1` (stereo not given in full), the Potency entry was “inactive”. Consider `CCCOC(C(=O)OC1CCN(C)CC1)(c1ccccc1)c1ccccc1`, for which the Potency result was “inactive”.

Take `CN1Cc2cc(C(=O)N3CCC(C4CCNCC4)CC3)ccc2NC(CC(=O)O)C1=O` (stereo not given): the Potency entry is “inactive”. Regarding `CC1(c2ccccc2)OC(C(=O)O)=CC1=O` (stereo not given), the Potency result was “inactive”. On the same count and under the same terms, the value for `CC(C)(CO)[N+](=O)[O-]` was “inactive”. With `NC(N)=NCCC[C@H](N)C(=O)O`, the activity change, negative = cytotoxicity was 4.6% [at 8.39 µM]. Regarding `CC(C)Cc1ccc(C(C)C(=O)OCc2ccccn2)cc1` (stereo not given), the Potency entry is “inactive”.

In the case of `O=C(OCCc1ccccc1)c1ccccc1`, the Potency result is “inactive”. Same read-out and setting: the value for `CCOc1ccc(O)cc1` was “inactive”. Still for that read-out and setting: the value for `NCc1ccccc1Sc1ccccc1CO` was “inactive”; that for `Nc1cccc([N+](=O)[O-])c1` was “inactive”.

On to `C[N+]1(CC2COC(c3ccccc3)(C3CCCCC3)O2)CCCCC1` (stereo not given), for which the Potency entry is “inactive”.
